BoNT F protease = BoNT/F light chain protease inhibitors, primary screen, biochemical, flow cytometry, MLPCN library. Botulinum neurotoxin type F light chain protease (Clostridium botulinum). Multiplex microsphere protease cleavage assay. AID 588497, 2011. inhibition, % at 10 µM. hit rate 0.22% among 360,000; in the data active means inhibition above about 35%, passing the limit was not always enough; inconclusive means no clear call, values can overlap the other calls
Anthrax LF inh2 = Bacillus anthracis LF protease inhibitors, primary screen, biochemical, multiplex microsphere, MLPCN library; Lethal factor (Bacillus anthracis), P15917; multiplex microsphere protease cleavage assay; inhibition, % at 10 µM; hit rate 0.12% among 360,000
Target sequence (P15917 whole entry, looked up): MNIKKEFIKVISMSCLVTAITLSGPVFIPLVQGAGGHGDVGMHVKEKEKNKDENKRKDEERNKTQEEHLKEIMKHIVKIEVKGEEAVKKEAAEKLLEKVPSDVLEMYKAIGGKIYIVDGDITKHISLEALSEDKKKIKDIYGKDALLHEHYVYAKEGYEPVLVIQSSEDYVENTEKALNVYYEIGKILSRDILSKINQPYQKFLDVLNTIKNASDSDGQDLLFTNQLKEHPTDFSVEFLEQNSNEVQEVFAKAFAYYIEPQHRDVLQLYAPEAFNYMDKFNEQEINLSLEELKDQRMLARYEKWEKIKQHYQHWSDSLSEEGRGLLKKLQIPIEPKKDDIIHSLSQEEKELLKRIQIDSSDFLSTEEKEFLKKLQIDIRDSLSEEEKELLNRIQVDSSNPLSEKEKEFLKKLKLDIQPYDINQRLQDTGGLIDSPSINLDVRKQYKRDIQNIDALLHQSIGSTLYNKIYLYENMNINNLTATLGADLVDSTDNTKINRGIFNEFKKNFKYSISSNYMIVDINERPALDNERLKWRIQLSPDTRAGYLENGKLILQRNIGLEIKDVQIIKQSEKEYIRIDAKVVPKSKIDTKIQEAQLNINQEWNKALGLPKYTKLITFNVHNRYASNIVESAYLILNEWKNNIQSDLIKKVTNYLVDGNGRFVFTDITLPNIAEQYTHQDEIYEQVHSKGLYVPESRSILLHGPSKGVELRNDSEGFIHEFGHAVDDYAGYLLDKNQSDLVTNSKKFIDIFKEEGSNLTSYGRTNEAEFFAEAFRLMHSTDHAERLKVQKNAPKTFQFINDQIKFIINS
BoNT A protease = BoNT/A light chain protease inhibitors, primary screen, biochemical, flow cytometry, MLPCN library | Botulinum neurotoxin type A light chain protease (Clostridium botulinum A str. ATCC 3502) | multiplex microsphere protease substrate cleavage | inhibition, % at 10 µM | hit rate 0.17% among 360,000
PriA SSB inh = inhibitors of Klebsiella pneumoniae PriA binding to SSB C-terminal tail, primary screen, biochemical, AlphaScreen | PriA–SSB C-terminal tail interaction (Klebsiella pneumoniae) | AlphaScreen SSBct-PriA binding, biotinylated peptide | inhibition, % at 33 µM | hit rate 0.6% among 430,000; in the data active means inhibition mostly above about 37%, no sharp cut-off; inactive means mostly below about 20%
Bead autofluor = flagged as autofluorescent in microsphere protease counterscreen | fluorescence intensity (concentration not given with the values) | compound autofluorescence counterscreen, microsphere flow cytometry; stronger effect = higher value | hit rate 3.1% among 360,000; in the data active means fluorescence intensity above about 16000; inconclusive means no clear call, values can overlap the other calls
Numbers stand for hits; – = inactive; ? = inconclusive; · = no result shown; ! = not active in a repeat. Hits are enriched below; roughly 3.1% of the tested compounds scored in any of these assays. Unless noted, no stated cut-off is given here; in the data, active means inhibition above about 30%; inconclusive means no clear call, values can overlap the other calls; inactive means below that.

SMILES	BoNT F protease	Anthrax LF inh2	BoNT A protease	PriA SSB inh	Bead autofluor
O=C(c1cc(Cl)ccc1Cl)N1CCc2ccccc21	?	–	–	–	–
COC(=O)c1ccc(NC(=O)c2cccc(Cl)c2)o1	–	–	–	–	23122
O=C(O)Cc1nc(-c2ccccn2)n[nH]1	·	·	·	–	·
CCOC(=O)c1nc(Nc2ccc(Nc3ccccc3)cc2)c2ccccc2n1	–	–	–	47	–
O=C(Nc1ccccc1[N+](=O)[O-])C(=O)N1CCN(c2ccccc2F)CC1	·	·	·	36	·
COC(=O)CC/C(C)=N\Nc1ccc([N+](=O)[O-])cc1[N+](=O)[O-]	–	–	–	·	21329
O=C(CSc1ncnc2c1nnn2Cc1ccccc1F)NC1CCCC1	·	·	·	–	·
COc1ccc(NC(=S)Nc2cccc3ccccc23)cc1OC	–	–	–	43	–
COc1ccccc1C1=NOC(COc2ccc3c(C)cc(=O)oc3c2)C1 (stereo not drawn)	43.7	?	–	–	–
CCc1ccc(NC(=O)c2cccc(Cl)c2)cc1	·	·	·	–	·
O=C(CCn1c(=O)[nH]c2ccsc2c1=O)N1CC(=O)N(CCc2ccccc2)C(=O)C1	–	–	?	–	23732
CC(=O)Nc1ccc(NC(=O)CCCn2nc(-c3ccc(Cl)cc3)ccc2=O)cc1	·	·	·	–	·
CCS(=O)(=O)c1ccc(C(=O)Nc2nc3ccc(NC(C)=O)cc3s2)cc1	·	·	·	–	·
O=C(CCc1ccc(Cl)c(F)c1)NCC1CCCN1c1ccccc1 (stereo not drawn)	·	·	·	–	·
CCOc1ccc2nc(NC(=O)Cc3ccc4c(c3)OCO4)sc2c1	·	·	·	–	·
Cc1nc(-n2cccc2)sc1C(=O)NC1CCN(c2cc(C(F)(F)F)ncn2)CC1	·	·	·	–	·
COC(=O)c1c(NC(=O)c2ccc3c(c2)OCO3)sc2c1CCC2	·	·	·	–	·
CCC(CO)Oc1cc(NCc2ccc(Cl)cc2Cl)c2ncn(C(C)C)c2c1 (stereo not drawn)	–	–	–	39.0	–
Cc1cccc(N2C(=O)CC(N3CCN(c4ccccc4)CC3)C2=O)c1 (stereo not drawn)	–	–	–	–	–
CCN(CC)CCC(c1cc(OC)c(OC)c(OC)c1)c1c(OC)cc(OC)c2c(C)cc(=O)oc12 (stereo not drawn)	–	–	–	–	–
CCOC(=O)N1CCC(NC(=O)CCc2c(C)nc3c(c(C)nn3-c3ccccc3)c2C)CC1	–	–	–	–	–
Cc1ccc(S(=O)(=O)Nc2c(S(=O)(=O)c3ccc(C)cc3)c3nc4ccccc4nc3n2CCC(C)C)cc1	·	·	·	63	·
Cn1nc(C(F)(F)F)c(C(=O)Nc2ccc(F)cc2F)c1Sc1ccc(C(F)(F)F)cc1	–	–	–	–	22356
COc1ccc2ccccc2c1C1C=C(c2ccccc2)NC(=S)N1 (stereo not drawn)	·	·	·	36	·
O=C(Nc1cccc(Cl)c1)N1CCSc2cc(Cl)ccc21	–	–	–	–	19711
SMILES	BoNT F protease	Anthrax LF inh2	BoNT A protease	PriA SSB inh	Bead autofluor
O=c1cc(N2CCN(c3ccccc3)CC2)[nH]c(=O)n1Cc1ccc(F)cc1	–	–	–	–	–
O=S(=O)(c1cccc2nonc12)N1CCN(c2ccccc2F)CC1	–	–	–	–	–
CC(C)COC(=O)Nc1nnc(SCc2ccccc2F)s1	–	–	–	–	22547
COc1ccc(CSc2nnc(-c3ccncc3)n2N)cc1	–	–	–	–	–
CON=CC1CCN(c2ncc(C(F)(F)F)cc2Cl)C1=O (stereo not drawn)	·	·	·	–	·
Cc1ccc(NC(=O)CSc2nc3c(c(=O)[nH]2)CCCC3)cc1C	–	–	–	–	–
COC(=O)c1ccc(S(=O)(=O)NCCn2ccc(-c3ccsc3)n2)cc1	·	·	·	–	·
Cc1ccc(Cn2nnc3c(=O)[nH]c(C4CCN(C(=O)c5cccs5)CC4)nc32)cc1	–	–	–	–	23099
CCOc1ccc(-c2nc(C#N)c(N3CCN(C)CC3)o2)cc1	–	–	–	–	–
CN(C)CCCN(C(=O)c1ccc(S(=O)(=O)N2CCCc3ccccc32)cc1)c1nc2c(Cl)cccc2s1	·	·	·	39.0	·
COc1ccc(CC(=O)NCCc2ccc(S(N)(=O)=O)cc2)cc1	–	–	?	–	19944
O=C1C(=C(I)I)c2ccccc2-c2ccccc21	–	–	–	81.1	–
CCC(CC)C(=O)N1N=C(c2ccc(NS(C)(=O)=O)cc2)CC1c1ccc(C)cc1 (stereo not drawn)	–	–	–	–	–
COC(=O)c1ccccc1NC(=O)c1ocnc1C	·	·	·	–	·
Nc1ncnc(NNC(=O)CNC(=O)COc2ccc(Cl)cc2)c1[N+](=O)[O-]	·	·	·	–	·
C=CCn1c(Cc2csc(N)n2)nnc1SCC(=O)Nc1ccccc1C(F)(F)F	–	–	–	74.1	23049
O=C(Nc1nccs1)C1CC(=O)N(c2ccc(F)cc2)C1 (stereo not drawn)	–	–	–	–	–
Cc1ccccc1[C@@H]1CCN(C(=O)CC2CC2)CCS1	·	·	·	–	·
CN(C)CCCN(C(=O)c1ccc(C(=O)c2ccccc2)cc1)c1nc2cc3c(cc2s1)OCCO3	–	–	–	41.0!	–
COC(=O)C1=C(NC(=O)c2ccc(OC)c(OC)c2)CCS1	·	·	·	–	·
CCN(CC)c1ccc(/C=C2\C(=O)c3ccc(C(=O)O)cc3C2=O)cc1	64	37	–	–	–
CCCOc1ccc(/C=C/C(=O)Nc2ccc([N+](=O)[O-])cc2C)cc1OC	–	–	?	–	22086
N#Cc1nc(-c2ccc(Cl)cc2)oc1N1CCCCC1	–	–	–	65	–
COc1ccc(NC(=S)Nc2cccc(C(C)=O)c2)cc1OC	36	–	–	–	–
CCn1c(SCc2nc(-c3ccccc3)no2)nnc1-c1ccco1	–	–	–	–	23800
SMILES	BoNT F protease	Anthrax LF inh2	BoNT A protease	PriA SSB inh	Bead autofluor
COc1ccc(/C=C/C(=O)N(CC(C)C)CC(C)C)cc1Br	–	–	?	–	21487
O=C(CSc1ncn(-c2ccccc2)n1)Nc1ccc2c(c1)OCCO2	–	–	–	–	24180
COc1ccc(-c2csc(NC(=O)/C=C/c3ccc([N+](=O)[O-])cc3)n2)cc1OC	·	·	·	69	·
Cc1ccc(/C=C2\SC(=S)N(Cc3ccccc3)C2=O)o1	–	36	48	–	–
CSc1nsc(NN=Cc2ccc3c(c2)OCO3)c1C#N	·	·	·	–	·
O=C(NCCC1=CCCCC1)C1CCN(S(=O)(=O)N2CCCC2)CC1	–	–	–	–	–
CS(=O)(=O)c1ccc2nc(NC(=O)c3ccccc3Cl)sc2c1	–	–	–	–	–
Cn1c(=O)c(C(N)=NOC(=O)c2ccccc2)cn(-c2ccccc2)c1=O	·	·	·	–	·
C[C@H](O)Cn1c(NCc2cccnc2)nc2c1c(=O)n(C)c(=O)n2C	·	·	·	–	·
COc1ccc(-c2c(C)oc3ccc(C)cc23)cc1	–	–	–	–	23892
CC1(C)COc2ccc(NC(=O)c3cc4ccccc4oc3=O)cc2NC1=O	·	·	·	–	·
CN1C=CC2=C(C#N)C(N)C(C#N)(C#N)[C@H](c3ccccc3)[C@H]2C1 (stereo partly drawn)	–	–	–	–	16327
CCN(CC)C1=CC(=O)OC12CCCCC2	–	–	?	–	22472
Cc1ccc(Cn2c(N)c(S(=O)(=O)c3cccs3)c3nc4ccccc4nc32)cc1	–	–	–	–	18251
